Assay results as given in PubChem BioAssay (NCATS).
Where “and” joins values, the source holds several entries; their conditions need not be identical. Identical values can stand only once. Records with an inconclusive call do not appear. Values without a mark were called inactive. Calls of active or inactive are those of the source. Calls come from the whole dose curve; as a rule, active = well fitted curve in the direction sought with a large enough effect; inconclusive = small, poorly fitted or top-dose-only effect, or another doubt; inactive = no such curve, though single readings can be large or run the other way.

assay: qHTS Assay for Identifying Gametocytocidal Compounds (AID 743244);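 for max response: actives lower the fluorescent signal which means gametocytes are killed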; conditions: P. falciparum 3D7 stage III-V gametocytes, alamarBlue, 72 h; max response: stronger effect = lower value
How it was run: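 Stage III–V gametocytes of P. falciparum 3D7 were seeded at 20,000 cells/well onto pre-dispensed compounds. After 72 h, 37 °C, 5% CO2, alamarBlue was added for another 24 h.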
% is set by controls: 0 for no effect and ±100 for the full control effect; potency is the fitted concentration of half-maximal effect.

**Q.** Which max response does the source give for `Clc1ccc(Cl)cc1` here?
**A.** The max response was -1.73%.

**Q.** Which max response does the source give for `CCN1C[C@]2(COC)[C@H](O)C[C@H](OC)[C@@]34[C@@H]5C[C@@]6(O)[C@H](OC(=O)c7ccccc7)[C@@H]5[C@@](OC(C)=O)([C@@H]([C@H](OC)[C@H]23)[C@@H]14)[C@@H](O)[C@@H]6OC` here?
**A.** Its max response is -5.96%.

**Q.** Which max response does the source give for `C[C@]12C[C@H]3S[C@H]3C[C@@H]1CC[C@@H]1[C@@H]2CC[C@]2(C)[C@@H](O)CC[C@@H]12` here?
**A.** Its max response is 1.49%.

**Q.** Which max response does the source give for `CCCCCCC(=O)O[C@H]1CC[C@H]2[C@@H]3CC[C@H]4CC(=O)C=C(C)[C@]4(C)[C@H]3CC[C@]12C` here?
**A.** The max response was 7.58%.

**Q.** With `CC1CCC(C(C)C)C(OC(=O)c2ccccc2N)C1` (stereo not given) as the compound, how does the max response read?
**A.** Its max response is 9.28%.

**Q.** With `CC(C)(O)[C@@H]1[C@H]2OC(=O)[C@@H]1[C@]1(O)C[C@H]3O[C@]34C(=O)O[C@H]2[C@]14C` as the compound, how does the max response read?
**A.** The max response was -7.5% and 15.4%.

**Q.** For `C[C@@H](CO)NC(=O)[C@@H]1C=C2c3cccc4[nH]cc(c34)C[C@H]2N(C)C1`, which max response is on record?
**A.** Its max response is -6.08%.

**Q.** For `c1ccc(C2(N3CCCC3)CCCCC2)cc1`, which max response is on record?
**A.** The max response was -1.69%.

**Q.** For `C#CC(C)(O)CC` (stereo not given), which max response is on record?
**A.** Its max response is 4.2%.

**Q.** Which max response does the source give for `C[C@]12CC[C@H](OS(=O)(=O)O)CC1=CC[C@@H]1[C@@H]2CC[C@]2(C)C(=O)CC[C@@H]12` here?
**A.** The max response was 33.6%.

**Q.** Which max response does the source give for `COc1ccc2c3c1O[C@H]1[C@@H](O)C=C[C@H]4[C@@H](C2)NCC[C@@]341` here?
**A.** The max response was -9%.

**Q.** Which Potency does the source give for `[H+].[H+].[Hg+2].[O-]B([O-])[O-].[c-]1ccccc1` here?
**A.** The Potency was 3.55 µM (active).

**Q.** For `c1cc2c(c(NC3=NCCN3)c1)CCCC2`, which max response is on record?
**A.** The max response was -7.43%.

**Q.** Which max response does the source give for `CC(=O)OC1CN2CCC1CC2` (stereo not given) here?
**A.** Its max response is -0.102%.

**Q.** With `CCC1(c2ccccc2)C(=O)NC(=O)NC1=O` as the compound, how does the max response read?
**A.** Its max response is 6%.

**Q.** With `C[C@]12CCC(=O)C=C1C=C[C@@H]1[C@@H]2CC[C@@]2(C)[C@H]1CC[C@@]2(O)CCC(=O)O` as the compound, how does the max response read?
**A.** Its max response is 16.5%.

**Q.** With `CCN(CC)C(=O)/C(Cl)=C(\C)OP(=O)(OC)OC` as the compound, how does the max response read?
**A.** Its max response is -6.42%.

**Q.** With `NCC(O)c1cccc(O)c1` (stereo not given) as the compound, how does the max response read?
**A.** Its max response is 13.2%.

**Q.** Which max response does the source give for `S=C(S)N1CCNCC1` here?
**A.** The max response was -5.89%.

**Q.** With `c1csc(C2(N3CCCCC3)CCCCC2)c1` as the compound, how does the max response read?
**A.** Its max response is -3.82%.

**Q.** For `CCC(N)Cc1c[nH]c2ccccc12` (stereo not given), which max response is on record?
**A.** Its max response is 2.35% and -8.43%.

**Q.** For `CC[C@H]1[C@@H]2C[C@H]3[C@@H]4N(C)c5ccccc5[C@]45C[C@@H](C2[C@H]5O)N3[C@@H]1O` (stereo not given in full), which max response is on record?
**A.** The max response was 7.56%.

**Q.** For `C[C@]12CC[C@H]3[C@@H](CC[C@@]45O[C@@H]4C(O)=C(C#N)C[C@]35C)[C@@H]1CC[C@@H]2O`, which max response is on record?
**A.** Its max response is -8.72%.

**Q.** For `C[C@H]1CC[C@]2(NC1)O[C@H]1C[C@H]3[C@@H]4CC[C@H]5C[C@@H](O[C@@H]6O[C@H](CO)[C@H](O[C@@H]7O[C@H](CO)[C@@H](O)[C@H](O[C@@H]8OC[C@@H](O)[C@H](O)[C@H]8O)[C@H]7O[C@@H]7O[C@H](CO)[C@@H](O)[C@H](O)[C@H]7O)[C@H](O)[C@H]6O)CC[C@]5(C)[C@H]4CC[C@]3(C)[C@H]1[C@@H]2C`, which max response is on record?
**A.** The max response was 6.32%.

**Q.** Which max response does the source give for `CNC(=O)OCC[N+](C)(C)C` here?
**A.** The max response was -1.58%.

**Q.** With `C[N+]1([O-])[C@@H]2CC[C@H]1CC(OC(=O)C(CO)c1ccccc1)C2` (stereo not given in full) as the compound, how does the max response read?
**A.** Its max response is 6.16% and -9.54%.

**Q.** Which max response does the source give for `Cc1cccc(C(C)c2cnc[nH]2)c1C` (stereo not given) here?
**A.** The max response was 17.3%.

**Q.** With `COc1cc2c(cc1OC)[C@@]13CCN4CC5=CCO[C@H]6CC(=O)N2[C@H]1[C@H]6[C@H]5C[C@H]43` as the compound, how does the max response read?
**A.** The max response was 18.6%.

**Q.** With `[S]=[Sb](=[S])[S][Sb](=[S])=[S]` as the compound, how does the max response read?
**A.** Its max response is 3.55%.

**Q.** For `CCCCCCCCCC(=O)O[C@H]1CC[C@H]2[C@@H]3CCC4=CC(=O)CC[C@]4(C)[C@H]3CC[C@]12C`, which max response is on record?
**A.** The max response was 4.27%.

**Q.** Which max response does the source give for `CC(=O)O[C@H]1C[C@H](O[C@H]2[C@@H](O)C[C@H](O[C@H]3[C@@H](O)C[C@H](OC4CC[C@@]5(C)[C@H](CC[C@@H]6[C@@H]5CC[C@]5(C)[C@@H](C7=CC(=O)OC7)CC[C@]65O)C4)O[C@@H]3C)O[C@@H]2C)O[C@H](C)[C@H]1O[C@@H]1O[C@H](CO)[C@@H](O)[C@H](O)[C@H]1O` (stereo not given in full) here?
**A.** Its max response is 9.96%.

**Q.** With `CCC1(c2ccccc2)C(=O)NC(=O)N(C)C1=O` (stereo not given) as the compound, how does the max response read?
**A.** The max response was -0.22%.

**Q.** For `CCCCC[C@@H](O)C1C(=O)OC(C)[C@H](O)/C=C/C=C/C=C/C=C/C=C(\C)C(O)C(O)C(O)C[C@H](O)C[C@H](O)C[C@H](O)C[C@H](O)C[C@@H]1O` (stereo not given in full), which max response is on record?
**A.** Its max response is 0.532% and 10.2%.

**Q.** Which max response does the source give for `C[C@]12CC[C@H](O)C[C@H]1CC[C@@H]1[C@@H]2CC[C@]2(C)[C@@H](c3ccc(=O)oc3)C[C@H]3O[C@]132` here?
**A.** The max response was 10.6%.

**Q.** For `CC(=O)O[C@H]1C[C@H](O[C@H]2[C@@H](O)C[C@H](O[C@H]3[C@@H](O)C[C@H](O[C@H]4CC[C@@]5(C)[C@H](CC[C@@H]6[C@@H]5C[C@@H](O)[C@]5(C)[C@@H](C7=CC(=O)OC7)CC[C@]65O)C4)O[C@@H]3C)O[C@@H]2C)O[C@H](C)[C@H]1O[C@@H]1O[C@H](CO)[C@@H](O)[C@H](O)[C@H]1O`, which max response is on record?
**A.** The max response was -19.5%.

**Q.** Which max response does the source give for `COc1ccc2c3c1O[C@H]1C(=O)CC[C@H]4[C@@H](C2)N(C)CC[C@]314` here?
**A.** Its max response is 13%.

**Q.** For `CC1(C)S[C@@H]2[C@H](N)C(=O)N2[C@H]1C(=O)O`, which max response is on record?
**A.** The max response was -4.29%.

**Q.** For `C[C@@H](Cc1ccccc1)N(C)C`, which max response is on record?
**A.** Its max response is -7.23%.

**Q.** Which max response does the source give for `C[N+]1(C)CCCCC1COC(=O)C(O)(c1ccccc1)c1ccccc1` (stereo not given) here?
**A.** Its max response is -10.4%.

**Q.** Which max response does the source give for `C[C@@H]([C@H](O)c1ccccc1)N(C)C` here?
**A.** The max response was 8.71%.
